Source: PubChem BioAssay (several laboratories)
Sampled rows, rich in hits. Any-hit rate of the full collection: about 3.6%.
NadD block: inhibitors of S. aureus NadD, primary screen, biochemical, colorimetric, uHTS; Nicotinate-nucleotide adenylyltransferase NadD (Staphylococcus aureus N315); purified NadD enzyme, colorimetric absorbance read-out; inhibition, % at 20 µM; 360,000 tested, 0.78% active; AID 602399, 2012; in the data active = inhibition above about 26%
Myeloid diff 2: induction of myeloid progenitor differentiation, primary screen, cell-based, flow cytometry, MLPCN library; 360,000 tested, 1% active; calls only at 10 µM; AID 624256, 2012; ER-HoxA9 myeloid progenitors, lysozyme-GFP differentiation;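 active = normalized GFP-positive differentiation at or above the plate's own cutoff, the solvent-only control mean plus 3 SD; inconclusive = no clear call, values can overlap the other calls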;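 also: cells exposed to compound for four days before flow analysis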
CendR NRP1 mod: modulators of CendR peptide binding to NRP-1, primary screen, biochemical, fluorescence polarization, uHTS | FAM-RPARPAR peptide binding to NRP-1 | 360,000 tested, 0.85% active | inhibition, % at 25 µM | Neuropilin-1 (Homo sapiens), O14786 | AID 602438, 2012;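 active = inhibition or corrected inhibition above about 18%, plus a signal ratio from 0.5 to 1.5, limit read from the data, passing the limit was not always enough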
FAS TE block: FAS thioesterase domain inhibitors, primary screen, biochemical, fluorescence intensity, uHTS. Fatty acid synthase (Homo sapiens), P49327. recombinant FAS-TE, OMFH fluorogenic substrate, fluorescence endpoint. inhibition, % at 15 µM. 360,000 tested, 0.67% active;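 active = compounds whose normalised, plate-corrected inhibition of enzyme fluorescence in the single-dose primary screen is 50% or more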;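 also: 0% = DMSO with enzyme and 100% = substrate without enzyme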
CRFR2-BP antag: antagonists of CRF-BP/CRF-R2 complex, primary screen, cell-based, HEK293, calcium dye fluorescence, uHTS. inhibition, % at 11.8 µM. CRF-induced calcium fluorescence. AID 588475, 2011. 350,000 tested, 0.59% active;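 active = inhibition of the ligand-induced calcium signal above about 50% at the single tested concentration, limit read from the data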
An asterisk follows results filed as active; i = inactive; ? = inconclusive; / = not tested or not shown; + = active, no number; ! = repeats disagree.

SMILES	NadD block	Myeloid diff 2	CendR NRP1 mod	FAS TE block	CRFR2-BP antag
O=S(=O)(c1ccc2c(c1)CCCC2)N1CCNCC1	-7.9	i	9.5	-0.1	3.7
CCOC(=O)Oc1ccc2c(=O)c(Oc3cc(C)cc(C)c3)coc2c1	-11.3	i	0.7	3.3	9.8
CCOC(=O)C1=CC[C@@H](c2ccccc2)N(S(=O)(=O)c2ccc(C)cc2)[C@@H]1C#N	/	i	7.1	/	/
CCS(=O)(=O)Nc1cccc(C2=NN(S(C)(=O)=O)C(c3ccccc3)C2)c1 (stereo not drawn)	-1.4	i	-265.3	-9.3	0.6
O=C(COC(=O)/C=C/c1ccc(F)cc1)Nc1cc(C(F)(F)F)ccc1N1CCOCC1	0.9	i	3.2	-9.2	3.0
Cc1ccc(N=CC2=C(O)CC(C)(C)CC2=O)nc1	-4.0	i	24.1*	-6.7	-0.3
COC(=O)[C@@]1(Cc2ccc(OC)cc2)[C@H]2c3cc(C(=O)N4CCCC4)n(CCN4CCOCC4)c3C[C@H]2CN1C(=O)c1ccccc1	2.9	i	22.9*	-5.9	/
COc1ccc(/C=C2\SC(=S)N(N3C(=O)CCC3=O)C2=O)cc1O	-10.7	i	36.4*	-5.3	2.2
CCNC(=O)C1(C)CCN(Cc2ccc(OC(F)(F)F)cc2)C1 (stereo not drawn)	-8.1	i	3.0	-5.9	/
CN(CC(=O)O)Cc1nc2ccccc2[nH]1	0.5	i	3.6	-4.6	7.8
CC(C)(C)C(=O)Cn1c(=N)n(Cc2ccccc2)c2ccccc21	-4.3	i	13.3	9.7	-26.0
Nn1c(COc2ccccc2F)nnc1SCC(=O)NC1CC1	-5.0	i	-14.9	-3.8	5.9
Cc1cc2nc3s/c(=C/c4ccc(-c5ccccc5C(=O)O)o4)c(=O)n3c2cc1C	16.4	+	-115.2	-55.8	-100.9
CCOc1ccc(-c2cc(N3C(=O)Nc4ccccc4N3O)n[nH]2)cc1	7.3	i	0.0	-1.3	5.6
CCCCNC(=O)C(NC(=O)Cc1cc(OC)cc(OC)c1)C(=O)c1ccccc1 (stereo not drawn)	/	i	19.1	/	/
COCC(C)n1c(SCC(=O)Nc2ccc3c(c2)OCCO3)nc2ccccc2c1=O (stereo not drawn)	-7.9	i	22.1*	4.6	-18.6
CC(=NNC(=S)N1CCCCC1)c1cccc(C)n1	1.9	?	9.0	-9.2	11.6
O=CN1CCN(C(=O)COc2ccc(Cl)cc2Br)CC1	-3.0	i	0.7	-3.2	2.3
O=C1/C(=C/c2ccc(O)c(O)c2)SC(=S)N1Nc1ccccc1	1.5	+	-187.8	19.4	-102.4
O=C(NCc1nnc(SCC(=O)N2CCCC2)o1)c1ccccc1F	0.8	i	-7.1	-6.3	-0.1
CC1CC(C)CN(C(=O)CSc2nc(Cc3cccs3)nc3ccccc23)C1 (stereo not drawn)	25.2	?	0.7	15.4	153.5*
CCC(C)[C@H](NC(=O)NC1CCCc2ccccc21)C(=O)O (stereo partly drawn)	-0.8	+	6.7	-1.8	16.2
Cc1nc2ccc(Cl)cc2n1C	0.2	i	-6.8	-9.5	4.8
Cc1ccc(Cc2c(C3CCCCC3)nc3c4ccccc4ccn23)cc1	8.6	i	-43.5	12.2	/
COc1ccc(CC(=O)NC(CC(=O)O)c2cccc([N+](=O)[O-])c2)cc1 (stereo not drawn)	4.8	i	2.5	3.1	21.4
SMILES	NadD block	Myeloid diff 2	CendR NRP1 mod	FAS TE block	CRFR2-BP antag
CC(C)=C(NC(=O)c1ccccc1)C(=O)Nc1ccc(C(=O)O)cc1	-6.2	i	-2.0	-5.4	-4.4
Cc1ccc2cccc(NC(=S)NC(=O)c3ccnn3C)c2n1	2.7	+	1.3	5.4	-6.5
NNc1ncnc2c1cnn2-c1ccccc1	4.3	i	28.1*	-5.1	-4.4
CCOc1ccc(-n2c(Cc3cc(=O)[nH]c(=O)[nH]3)nnc2SC(C)C)cc1	1.6	i	38.4*	-13.8	10.4
Cc1ccc(NC(=O)Nc2cccc(C)n2)cc1	-2.2	i	-7.9	-1.2	6.6
O=C(Nc1ccc(NC(=O)c2ccc(Cl)c(S(=O)(=O)N3CCOCC3)c2)cc1)c1ccccc1	8.9	?	3.5	-12.2	-3.6
O=C(/C=C/c1ccncc1)c1cc(Cl)ccc1O	15.0	+	-5.1	-17.6	6.5
O=C(N/N=C/c1ccco1)c1ccc(OCc2ccccc2)cc1	-2.9	i	8.1	0.8	4.3
C/[N+]([O-])=C\C1C(=O)CC(C)(C)CC1=O	5.3	i	-9.5	-2.1	53.4*
COc1ccc2nc(NC(=O)c3cc(S(=O)(=O)N4CCOCC4)ccc3C)sc2c1	0.7	i	25.6*	14.2	6.1
CCn1c(C)cc(/C=C2/NC(=O)N(CC(=O)Nc3cccc(C)c3)C2=O)c1C	33.4*	i	-23.0	-12.8	-31.8
CCOC(=O)C1=C(C)N=c2s/c(=C\c3ccc(OCC(=O)O)c(OC)c3)c(=O)n2C1c1ccc(OC)cc1 (stereo not drawn)	6.5	i	-73.1	0.0	-16.0
NC(=O)c1c(NC(=O)C(=O)N2CCOCC2)sc2c1CCCC2	-0.2	i	31.6*	-6.0	1.4
CCOc1ccc(NC(=O)C2CC3CCC2C3)cc1 (stereo not drawn)	0.9	i	27.5*	-3.4	32.9
CCS(=O)(=O)c1ccc(O)c(NC(=O)Nc2cccc3ccccc23)c1	-0.7	i	5.7	-5.0	4.4
O=C(COC(=O)c1ccccn1)c1ccc([N+](=O)[O-])cc1	-8.4	i	22.2*	7.0	17.7
COC(=O)C1=C(C)N(C)C(C)=C(C(=O)OC)C1c1ccncc1	1.6	i	3.5	-7.9	16.9
NC(=O)COc1ncn(-c2ccccc2)n1	-4.9	i	28.6*	-4.0	57.2*
COc1cccc(C=Cc2nccc3ccccc23)c1OC	-2.6	i	25.4*	4.2	9.6
CCC(=O)NC(c1ccccc1OC)c1ccc2cccnc2c1O (stereo not drawn)	3.2	/	0.1	0.5	22.0
COc1ccccc1CCNC(=O)CCn1nc(C)c2c(C)n(-c3ccccc3)nc2c1=O	2.1	i	14.8	-1.7	76.2*
O=C(NCc1cccc(F)c1)Nc1nnc([C@H]2C[C@H](O)[C@@H](CO)O2)s1	-2.3	i	-4.0	-7.4	/
CCCC1(CCC)NC(=O)N(CC(=O)Nc2ccc(Cl)c(S(=O)(=O)N3CCOCC3)c2)C1=O	-0.1	i	5.0	-1.9	69.1*
